Laboratory results taken from PubChem BioAssay.
Activity calls are given as the source filed them. Unless noted, the rule behind the calls is not given here.

How the values were obtained:
[1] = HepG2 liver cancer cell viability effects, profiling panel, resazurin fluorescence, 24 h, PK04 Diversity Set (AID 1172); settings: higher = more signal; note: test concentration not given here
[2] = basal S. cerevisiae growth modulation, no modifier, primary screen, OD600, strain BY4716, 24 h, basal condition (AID 1173); settings: OD600, 24 h, higher = more signal, called active from +8 up or from −8 down
[3] = MM1S myeloma cell viability, profiling panel, resazurin fluorescence, basal, 24 h, PK04 Diversity Set (AID 1174); settings: higher = more signal, called active from +8 up or from −8 down;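 note: MM1S multiple myeloma cell line; test concentration not given here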
[4] = target: Dihydroorotate dehydrogenase (quinone), mitochondrial (Plasmodium falciparum (isolate 3D7)) (UniProt Q08210); experiment: PfDHODH enzyme inhibitors, primary screen, biochemical, C-terminal His tag, absorbance 600 nm (AID 1175); settings: DCIP absorbance 600 nm, higher = more signal, called active from +8 up or from −8 down;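 note: recombinant parasite enzyme with a five histidine tag at its C terminus; test concentration not given here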
Sequence of Dihydroorotate dehydrogenase (quinone), mitochondrial (Plasmodium falciparum (isolate 3D7)) (Q08210 whole entry, looked up): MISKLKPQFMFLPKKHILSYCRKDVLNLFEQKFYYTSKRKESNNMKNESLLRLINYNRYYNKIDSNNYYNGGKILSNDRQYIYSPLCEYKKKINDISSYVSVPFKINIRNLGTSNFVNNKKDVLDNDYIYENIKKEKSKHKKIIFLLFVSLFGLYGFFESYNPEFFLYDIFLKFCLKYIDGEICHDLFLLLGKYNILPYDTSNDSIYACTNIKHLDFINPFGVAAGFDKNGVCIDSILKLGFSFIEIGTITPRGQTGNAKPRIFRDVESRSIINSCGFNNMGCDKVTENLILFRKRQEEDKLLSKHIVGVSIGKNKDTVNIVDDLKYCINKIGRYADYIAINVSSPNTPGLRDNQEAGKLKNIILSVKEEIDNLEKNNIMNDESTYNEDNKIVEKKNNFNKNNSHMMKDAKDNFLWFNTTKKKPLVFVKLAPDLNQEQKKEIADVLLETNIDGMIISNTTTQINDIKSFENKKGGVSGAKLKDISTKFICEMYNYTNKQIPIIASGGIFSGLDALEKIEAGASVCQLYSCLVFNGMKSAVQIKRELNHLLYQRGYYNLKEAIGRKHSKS

[5] = P. aeruginosa biofilm formation inhibitors, primary screen, strain PAO1, LB-PBS medium, absorbance 600 nm (AID 1176); note: test concentration not given here; settings: P. aeruginosa PAO1 growth/biofilm, A600, 12 h; higher = more signal
[6] = S. cerevisiae RM11-1a growth modifiers, primary screen, strain RM11-1a, OD600, basal, 24 h (AID 1177); settings: OD600, 24 h, higher = more signal, called active from +8 up or from −8 down;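 note: cultures grown under basal conditions with no added stressor; test concentration not given here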
[7] = E. coli acrAB mutant growth effects, primary screen, E. coli filamentation inducers, strain DRC39, OD650, 24 h (AID 1178); settings: higher = more signal, called active from +8 up or from −8 down;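 note: growth measured as culture turbidity by optical density at 650 nm; test concentration not given here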
[8] = E. coli acrAB mutant growth effects, primary screen, E. coli filamentation inducers, strain DRC39, OD650, 48 h (AID 1179);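 note: screen aims at cell division blockers that make cells filament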; settings: E. coli DRC39 delta-acrAB growth, higher = more signal, called active from +8 up or from −8 down
[9] = RPMI8226 myeloma cell viability, profiling panel, resazurin fluorescence, basal, 24 h, PK04 Diversity Set (AID 1180); settings: higher = more signal;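 note: RPMI8826 multiple myeloma cell line at 5000 cells per well; test concentration not given here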
[10] = target: E3 ubiquitin-protein ligase XIAP (Homo sapiens) (UniProt P98170); experiment: XIAP binders, primary screen, biophysical, small-molecule microarray, fluorescence 635 nm (AID 1181); settings: small-molecule microarray binding, higher = more signal;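 note: score merges 667 nm emission and signal to noise over triplicate slides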
Sequence of E3 ubiquitin-protein ligase XIAP (Homo sapiens) (P98170 whole entry, looked up): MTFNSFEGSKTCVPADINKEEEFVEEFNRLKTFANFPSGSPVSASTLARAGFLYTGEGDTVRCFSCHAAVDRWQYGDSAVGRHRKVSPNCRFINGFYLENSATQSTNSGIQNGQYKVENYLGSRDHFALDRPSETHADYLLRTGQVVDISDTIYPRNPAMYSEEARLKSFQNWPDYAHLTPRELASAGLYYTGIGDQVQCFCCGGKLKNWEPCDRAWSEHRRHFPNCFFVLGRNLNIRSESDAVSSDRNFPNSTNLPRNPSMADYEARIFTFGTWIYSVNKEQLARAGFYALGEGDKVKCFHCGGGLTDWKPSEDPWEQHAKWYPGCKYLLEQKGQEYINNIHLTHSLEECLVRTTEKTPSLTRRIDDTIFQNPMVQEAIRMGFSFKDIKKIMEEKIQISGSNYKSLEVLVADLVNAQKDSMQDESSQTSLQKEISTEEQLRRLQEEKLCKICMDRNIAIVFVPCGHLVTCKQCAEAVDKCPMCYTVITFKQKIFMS

Structure (SMILES) | z-score [1] | z-score [2] | z-score [3] | composite z-score [4] | z-score [5] | z-score [6] | z-score [7] | z-score [8] | z-score [9] | composite z-score [10]
C=CC1c2cc(O)c(OC)cc2CCN1Cc1sc2ccccc2c1Cl (stereo not given) | -0.62 | -18.3 (active) | -0.467 (inactive) | -1.04 (inactive) | -0.227 (inactive) | -3.6 (inactive) | 0.243 (inactive) | -0.404 (inactive) | -0.802 | 0.265
CC(C)CNC(=O)[C@@]1(c2ccc([N+](=O)[O-])cc2)CC(=O)N(C2CCCCC2)[C@@H]1c1ccc(CO)cc1I | 0.201 | -0.871 (inactive) | -0.0126 (inactive) | 0.797 (inactive) | 0.304 (inactive) | -0.294 (inactive) | 0.175 (inactive) | -0.683 (inactive) | 0.447 | 0.169
CC(C)(C)OC(=O)CC[C@@]1(C(=O)O)N=C(c2ccc(OCCCO)cc2)O[C@@H]1c1ccccc1 | 0.0648 | 0.313 (inactive) | 0.0375 (inactive) | 0.904 (inactive) | -0.043 (inactive) | 1.4 (inactive) | 0.0847 (inactive) | -0.202 (inactive) | 0.56 | -0.0918
CCCC[C@@H]1C[C@H]1[C@@H](NC(=O)c1ccccc1)c1ccc(Cl)cc1 | 1.18 | 0.127 (inactive) | 0.696 (inactive) | -0.402 (inactive) | 0.495 (inactive) | -0.359 (inactive) | -1.11 (inactive) | -0.324 (inactive) | 1.51 | 0.0049
CCCNC(=O)[C@@]1(c2ccc([N+](=O)[O-])cc2)CC(=O)N(C2CCCCC2)[C@@H]1c1ccc(CO)cc1I | -0.455 | 0.641 (inactive) | -0.606 (inactive) | 0.478 (inactive) | 0.429 (inactive) | -0.327 (inactive) | 0.549 (inactive) | -0.303 (inactive) | -1.18 | 0.134
O=C1NC(=O)C2C1C=CC(C(O)c1ccc(Br)cc1)N2Nc1ccccn1 (stereo not given) | -0.917 | 0.154 (inactive) | -0.817 (inactive) | -0.347 (inactive) | 1.45 (inactive) | -1.44 (inactive) | 0.421 (inactive) | 0.956 (inactive) | -0.913 | 0.367
COCCOC(=O)N1C(=O)[C@@]2(c3ccccc31)[C@H](C(=O)N1CCN(c3ncccn3)CC1)[C@H]1C(=O)O[C@H](c3ccccc3)[C@H](c3ccccc3)N1[C@@H]2c1ccc(OCCO)cc1 | 0.0481 | 1.89 (inactive) | 0.351 (inactive) | -1.04 (inactive) | 2 (inactive) | 2.64 (inactive) | 0.0841 (inactive) | 1.19 (inactive) | 0.253 | 0.0924
COCCOC(=O)N1C(=O)[C@@]2(c3cc(C#CC4=CCCCC4)ccc31)[C@H](C(=O)N1CCN(c3ncccn3)CC1)[C@H]1C(=O)O[C@H](c3ccccc3)[C@H](c3ccccc3)N1[C@@H]2c1ccc(O)cc1 | -0.173 | 1.14 (inactive) | -1.81 (inactive) | 0.332 (inactive) | 1.16 (inactive) | 1.69 (inactive) | -0.766 (inactive) | -0.0604 (inactive) | -0.765 | 0.0589
COC(=O)[C@@]1(Cc2ccc(F)cc2)[C@H]2c3cc(C(=O)N4CCCC4)n(CCc4c[nH]c5ccc(OC)cc45)c3C[C@H]2CN1C(=O)c1ccccc1 | -0.946 | 0.813 (inactive) | -2.53 (inactive) | -3.91 (inactive) | 3.29 (inactive) | 0.622 (inactive) | -0.137 (inactive) | -0.72 (inactive) | -3.36 | 0.498
O=C1NC(=O)C2C1C=CC(C(O)c1c(F)cccc1Cl)N2Nc1ccccn1 (stereo not given) | -1.73 | 1.19 (inactive) | -1.65 (inactive) | 0.722 (inactive) | 0.543 (inactive) | -0.0601 (inactive) | -0.883 (inactive) | -0.0739 (inactive) | -1.74 | 0.118
C=CCC(OC(C)=O)[C@@H]1[C@@H](N(Cc2ccc(-c3ccccc3)cc2)C(=O)c2cccc3ccccc23)c2cc(OCCCO)ccc2N1C(=O)Cc1ccc2ccccc2c1 (stereo not given in full) | 0.0989 | -0.456 (inactive) | -0.144 (inactive) | 0.0505 (inactive) | 0.374 (inactive) | -0.611 (inactive) | 0.326 (inactive) | -0.299 (inactive) | -0.187 | 0.18
NC(=O)NCC#Cc1ccc2c(c1)[C@]1(C(=O)N2)[C@H](C(=O)Nc2nc3ccccc3s2)[C@H]2C(=O)O[C@H](c3ccccc3)[C@H](c3ccccc3)N2[C@@H]1c1ccc(O)cc1 | 0.493 | 3.37 (inactive) | 0.917 (inactive) | 0.9 (inactive) | 2.87 (inactive) | 5.05 (inactive) | 0.296 (inactive) | 0.321 (inactive) | -0.253 | -0.0337
CCOC(=O)C1=CC[C@@H](c2ccccc2C(F)(F)F)N(S(=O)(=O)c2ccc(C)cc2)C1 | -0.217 | -3.44 (inactive) | -0.578 (inactive) | -2.99 (inactive) | -0.184 (inactive) | -1.07 (inactive) | -0.346 (inactive) | 0.984 (inactive) | -0.338 | -0.12
